Assay results as given in PubChem BioAssay (NCI).
About 83,000 compounds went through this panel and 20% of them were active in at least one assay; those are over-represented in the sample as a whole.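 Activity criterion: percent growth below 10, measured after cells in 96-well plates were exposed to a single compound concentration for 48 hours.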 Values without a mark were called inactive. The source made the active and inactive calls.

Assays:
Assay in all cases: NCI-60 one-dose screen, 48 h (100 = growth as untreated, 0 = no growth, -100 = all killed)
Conditions in all cases: 10 µM
[1] = tested on: T-47D breast
[2] = tested on: BT-549 breast
[3] = tested on: MDA-MB-435 melanoma
[4] = tested on: SW-620 colon
[5] = tested on: MCF7 breast
[6] = tested on: HCT-116 colon
[7] = tested on: HCC-2998 colon
[8] = tested on: KM12 colon
[9] = tested on: MDA-MB-468 breast

| SMILES | growth [1] | growth [2] | growth [3] | growth [4] | growth [5] | growth [6] | growth [7] | growth [8] | growth [9] |
| --- | --- | --- | --- | --- | --- | --- | --- | --- | --- |
| COC[C@@H](CC(C)C)N=C1NC(=O)/C(=C/c2ccc3ncsc3c2)N1 | -7.77% (active) | -10.9% (active) | 12.7% | 5.92% (active) | -17.7% (active) | 19.2% | 15.5% | 21% | -17.8% (active) |
| COc1ccc(C2N(c3ccc(Br)cc3)N=C(C(C)=O)N2[C@H]2[C@H](OC(C)=O)O[C@H](COC(C)=O)[C@@H](OC(C)=O)[C@@H]2OC(C)=O)cc1 (some centres undefined) | 52.8% | 91.2% | 83.7% | 82.5% | 62.7% | 69% | 75.4% | 70.6% | 72.6% |
| N#C/C(=C\c1ccc(N(c2ccccc2)c2ccccc2)cc1)C(N)=O | -26.7% (active) | 69.6% | 92.7% | 45.6% | 6.51% (active) | 14.9% | 73.7% | 78.6% | -91.2% (active) |
| NS(=O)(=O)c1ccc(N=Nc2c(O)n(CC(=O)Nc3ccccc3Br)c3ccccc23)cc1 | 38.1% | 0.165% (active) | 50.6% | 44.4% | 10.7% | 21.4% | 39.5% | 36.7% | 35.8% |
| C/C(=C\CSc1ccccc1C(=O)O)CCCC(C)CCCC(C)CCCC(C)C (centres undefined) | 37.3% | 80.6% | 71.8% | 55.1% | 50.4% | 34.4% | 18.3% | 46.4% | 60.3% |
| O=C(NCCCCCCCCCC[P+](c1ccccc1)(c1ccccc1)c1ccccc1)c1ccc(-n2nc(-c3ccccc3O)nc2-c2ccccc2O)cc1 | -51.9% (active) | -87.4% (active) | -81.3% (active) | -60.9% (active) | -87% (active) | -79.4% (active) | -99.5% (active) | -27.1% (active) | -87.7% (active) |
| CN1CCN(c2ccc(Nc3nc(NCCNC(=O)c4ccc(C(F)(F)F)cc4)c4sccc4n3)cc2)CC1 | -6.48% (active) | -13.9% (active) | -95.2% (active) | 4.68% (active) | -44.4% (active) | 15.2% | -22.5% (active) | 31.4% | 5.65% (active) |
| COc1cc(-c2nc3cc(Cl)c(Cl)cc3[nH]2)ccc1OCc1nnc(-c2ccc(Br)cc2)o1 | -38.4% (active) | -73.4% (active) | -18.7% (active) | 21.6% | 5.68% (active) | 2.89% (active) | 69.2% | 46.1% | -10.9% (active) |
| CC(C)C1=C[C@@]23CC[C@@H]4[C@](C)(CCC[C@]4(C)C(=O)NCc4ccccc4)[C@H]2C[C@@H]1[C@H]1C(=O)OC(=O)[C@H]13 | 56% | 69.6% | 49.6% | 54.2% | 13.2% | 23.1% | 53.8% | 24.9% | 41.5% |
| O=C1NC(=NC23CC4CC(CC(C4)C2)C3)N/C1=C\c1ccc2ncsc2c1 | -0.474% (active) | -11.5% (active) | 17.8% | 5.03% (active) | -9.76% (active) | 14.1% | 16.2% | 2.26% (active) | -48.2% (active) |
| C/C(=C\CC/C=C(\C)CC/C=C(\C)CC[C@@H](O)C(C)(C)O)CC/C=C(\C)CC[C@@H](O)C(C)(C)O | 6.38% (active) | 8.56% (active) | 39.5% | 43% | 13.8% | 10% | 31.7% | 25.5% | 0.844% (active) |
| CC(=O)Nc1ccc(-n2cnc3cc(-c4ccc(O)cc4)ccc32)cc1C | 32.6% | 50.7% | -13.2% (active) | 44.2% | 50.9% | 70% | 60.7% | 22.1% | -7.11% (active) |
| Cc1ccc(-c2nc(Nc3ccccc3C(=O)O)c3ccccc3n2)cc1 | 10.7% | -23.5% (active) | 23.4% | 14.5% | 7.7% (active) | 6.7% (active) | 5.44% (active) | 8.37% (active) | -26.9% (active) |
| O=c1cc(-c2ccccc2)oc2cc(OCCCCNCc3ccccc3)cc(O)c12 | -70.7% (active) | 78.5% | -31.5% (active) | -39.1% (active) | -64.1% (active) | -73.7% (active) | -96.7% (active) | 23.8% | -28.2% (active) |
| Clc1ccc(/C=N/Nc2ncnc3sc4c(c23)CCN(Cc2ccccc2)C4)cc1 | -0.297% (active) | -6.23% (active) | -45.3% (active) | -74% (active) | -47.5% (active) | -93.5% (active) | 19.8% | -26.9% (active) | -62.4% (active) |
| COc1ccc(N(C)c2cc(C#N)nc3ccccc23)cc1N | 20.8% | 94.1% | -22.4% (active) | 19% | 9.87% (active) | 6.17% (active) | 7.99% (active) | 9.27% (active) | 3.98% (active) |
| O=C(c1ccc(Cl)cc1)C1[C@H](c2ccccc2Br)[C@@H](c2ccccc2)NC12C(=O)Nc1ccccc12 (some centres undefined) | 48.6% | 48% | -47.3% (active) | 5.99% (active) | -4.27% (active) | 16.3% | 7.29% (active) | 15.2% | -45.9% (active) |
| COc1ccc2nc(Cl)c(-c3cc(-c4ccccc4)nc(=S)[nH]3)cc2c1 | 76.4% | 14.7% | -27.6% (active) | 78.9% | 65% | 66.4% | 97.3% | 76.8% | 76% |
| CC(=O)Oc1ccccc1C(=O)Oc1ccc(C(=O)/C=C/c2ccncc2)cc1 | 54.9% | 31% | 23.2% | 6.33% (active) | 0.657% (active) | -28.5% (active) | -14% (active) | 22% | -59.3% (active) |
| CCOc1ccc2ncc(C#Cc3cncc(C(=O)Nc4ccc(CN5CCN(C)CC5)c(C(F)(F)F)c4)c3)n2n1 | 71.9% | -60.9% (active) | -74.2% (active) | -62.1% (active) | -63.7% (active) | -48% (active) | -89.3% (active) | -91.1% (active) | -76.1% (active) |
| Cc1ccc(F)cc1N/C=c1\s/c(=C(\C#N)C(=O)Nc2ccccc2)n(-c2ccccc2)c1=O | 76.7% | 99.7% | 98.5% | 105% | 38.8% | 42% | 92.1% | 84.8% | 53% |
| CN1CCN(c2ccc(Nc3nc(N4CCN(S(=O)(=O)c5ccc(Cl)cc5)CC4)c4sccc4n3)cc2)CC1 | -34.4% (active) | 64.6% | -100% (active) | -52.2% (active) | -83.5% (active) | -49.9% (active) | -8.56% (active) | -15.3% (active) | -96.7% (active) |
| CC1(c2ccccc2)NC(=O)N(CC(=O)Nc2ccc(C(=O)/C=C/c3ccc(Br)cc3)cc2)C1=O (centres undefined) | 14.3% | 25.4% | -44% (active) | 32.7% | -42.6% (active) | -69.7% (active) | 10.5% | -27.8% (active) | -8.76% (active) |
| COc1ccc2nc(Cl)c(-c3cc(-c4ccccc4)nc(N)n3)cc2c1 | 30.6% | -11.1% (active) | 45.5% | -60.2% (active) | 4.28% (active) | -92.1% (active) | 62.6% | -0.39% (active) | 14.9% |
| N#Cc1ccc(-c2nn(-c3ccc(C(=O)O)cc3)cc2CNc2ccc(Oc3ccccc3)cc2)cc1 | 22.6% | -5.49% (active) | 63.6% | 59.3% | 59.8% | 16.7% | 11.5% | 16.3% | 103% |
| N#Cc1c(NC(=O)c2ccc(C(O)(C(F)(F)F)C(F)(F)F)cc2)sc2c1CCC(=O)C2 | -60.5% (active) | -64.4% (active) | -45.2% (active) | -52.8% (active) | -62.1% (active) | -77.7% (active) | -95.6% (active) | -53.8% (active) | -90% (active) |
